Data published in PubChem BioAssay (NCI).
Compounds without any hit were thinned out: in the full panel of roughly 83,000, 20% have a hit.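 The endpoint reported here, percent growth, reads 100 for growth as untreated, 0 for no net growth and -100 for all cells dead.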 Active and inactive are the calls of the source. The calls were made as follows: active = growth percent below 10; inactive = the rest.

Key:
Assay in all cases: NCI-60 one-dose screen, 48 h (100 = growth as untreated, 0 = no growth, -100 = all killed)
Conditions in all cases: 10 µM unless noted
[1] = test system: SK-MEL-2 melanoma
[2] = test system: EKVX NSCLC
[3] = test system: SN12C renal
[4] = test system: UO-31 renal
[5] = test system: TK-10 renal
[6] = test system: ACHN renal
[7] = test system: CAKI-1 renal
[8] = test system: A498 renal
[9] = test system: CCRF-CEM leukemia
[10] = test system: MOLT-4 leukemia

Measured: growth

C[C@H](c1nc2ccc(N)cc2[nH]1)[C@H]1CC[C@H]2[C@@H]3CCC4=CC(=O)CC[C@]4(C)[C@H]3CC[C@]12C
inactive: [1] 106% | [2] 85.6% | [3] 88.3% | [4] 65.4% | [5] 109% | [6] 96.9% | [7] 91.3% | [8] 70.3% | [9] 63.7%

Oc1cccc(CCc2ccc(Oc3cc(CCc4cccc(O)c4)cc(O)c3O)cc2)c1
inactive: [1] 84.1% | [2] 85.1% | [3] 67.9% | [4] 36.4% | [5] 111% | [6] 77.1% | [7] 52.7% | [8] 95.2% | [9] 24.1%

COc1ccc(C(=O)CC#N)cc1
inactive: [1] 134% | [2] 126% | [3] 94.1% | [4] 105% | [5] 137% | [6] 108% | [7] 127% | [8] 109%

Cc1ccc(C(=O)/C(=C\c2ccc([N+](=O)[O-])cc2)S(=O)Cc2ccc(F)cc2)cc1 (stereo unspecified)
active: [3] -52.1% | [4] -46.1% | [6] -1.53% | [9] 3.64%
inactive: [1] 62.3% | [2] 58.5% | [5] 17.6% | [7] 30.3% | [8] 68.7%

COc1ccc(-c2nc(S(=O)(=O)c3ccccc3)c(S(=O)CC(=O)N3CCC(C)CC3)o2)cc1 (stereo unspecified)
inactive: [1] 67.9% | [2] 65.7% | [5] 33.1% | [7] 34.5% | [8] 83.8%
active: [3] -33.3% | [4] -65.9% | [6] -29.8% | [9] 1.85%

Cc1c2cc[nH]c(=O)c2c(C)c2c1[nH]c1cc(OCCN3CCN(C)CC3)ccc12
inactive: [3] 21% | [5] 27.5% | [7] 43.7% | [9] 13.9%
active: [1] -13.1% | [2] -2.81% | [4] 2.27% | [6] -17.5% | [8] -29.1%

O=[N+]([O-])c1ccc(N=Nc2cc(S(=O)(=O)O)c3cccc(S(=O)(=O)O)c3c2O)cc1
inactive: [1] 106% | [2] 82.7% | [3] 104% | [4] 66.1% | [5] 127% | [6] 107% | [7] 57.4% | [8] 124% | [9] 119%

CCOC(=O)c1cc(C(=O)c2ccc(Br)cc2)n2ccc(/C=C/c3cc[n+](CC(=O)c4ccc(OC)cc4)cc3)cc12
inactive: [1] 105% | [2] 95.3% | [3] 78% | [4] 77.6% | [5] 116% | [6] 93.6% | [7] 93.2% | [8] 92% | [10] 68.3%
active: [9] -23.7%

C[C@H]1[C@H]2[C@H]3CC[C@@H]4[C@@]5(C)CC[C@H](O)C(C)(C)[C@@H]5CC[C@@]4(C)[C@]3(C)CC[C@]23CO[C@]1(C)[C@@H](C(=O)/C=C\c1ccco1)C3
active: [1] 9.51%
inactive: [2] 105% | [3] 101% | [4] 77% | [5] 97.4% | [6] 44.3% | [7] 55.8% | [8] 96.2% | [9] 101%

O=C1c2ccccc2CCC12OC2c1cn(-c2ccccc2)nc1-c1ccc(Cl)cc1 (stereo unspecified)
inactive: [1] 112% | [2] 96.7% | [3] 101% | [4] 88.6% | [5] 113% | [6] 98.8% | [7] 74.3% | [8] 91.9% | [9] 86.3%

CCCN1[C@@H]2CC[C@H]1/C(=C\c1ccc(OC)c(OC)c1)C(=O)/C2=C/c1ccc(OC)c(OC)c1
inactive: [1] 53.6% | [2] 37.7% | [3] 49.9% | [4] 33.6% | [5] 67.2% | [6] 47.3% | [7] 45.9% | [8] 23.6% | [9] 30.6% | [10] 29.5%

O=C(CSc1nc2ccccc2[nH]1)NCc1ccccc1
inactive: [1] 120% | [2] 101% | [3] 95.8% | [4] 83.6% | [6] 95.4% | [7] 82.1% | [8] 105% | [9] 103%
active: [5] 4.87%

N#CC1=C(N)Oc2c(ccc3ccccc23)C1c1ccccc1Cl (stereo unspecified)
inactive: [1] 55.9% | [2] 65.3% | [3] 22.2% | [4] 43.2% | [6] 34% | [7] 27.4% | [9] 29.6%
active: [5] 6.11% | [8] -10.3%

N#C/C(=C\c1ccc([N+](=O)[O-])s1)c1nc2cc(Cl)ccc2s1
inactive: [5] 34.8% | [7] 43.3% | [8] 114%
active: [1] -19.6% | [2] 7.23% | [3] -27.5% | [4] -15.8% | [6] -46.6% | [9] 0.557% | [10] 8.53%

COc1ccc(/C=C/c2nc(Nc3ccc(Cl)cc3)c3ccccc3n2)cc1
inactive: [1] 89.2% | [2] 81.8% | [3] 38.5% | [4] 34.3% | [5] 70.8% | [6] 49.4% | [7] 56.5% | [8] 16.6% | [10] 32.1%
active: [9] 8.06%

CC(=O)O[C@@H]1C2CCC3C(CC[C@@]4(C)C3CC[C@@H]4C(C)N(C)C)[C@@]2(C)CC[C@@H]1NC(=O)C=C(C)C (stereo partly specified)
active: [4] 6.19% | [7] -6.25% | [9] -12%
inactive: [1] 31.9% | [2] 30.8% | [3] 32.7% | [5] 47.2% | [6] 25.4% | [8] 60.6%

Cc1ccc(NS(=O)(=O)c2ccc(-c3cnc(C4CC4)o3)cc2)cc1C(F)(F)F
inactive: [1] 84.8% | [2] 75.3% | [3] 88.6% | [4] 58% | [5] 93.7% | [6] 76.4% | [7] 42.7% | [8] 47% | [9] 56.8%

CC(C)(C)[Si](C)(C)OC1[C@@H](O[Si](C)(C)C(C)(C)C)[C@@H](CNC(=O)NC(=O)CCl)O[C@H]1n1cnc2c(NC(=O)Nc3ccccc3)ncnc21 (stereo partly specified)
active: [2] -40.4% | [3] -50.3% | [4] -75% | [6] -68.6% | [9] -37.9% | [10] -43.8%
inactive: [1] 42.7% | [5] 105% | [7] 37.9% | [8] 43.5%

COc1cc(OC)cc(C(=O)C[n+]2cccc3cc[nH]c32)c1
inactive: [1] 103% | [2] 98% | [3] 87.3% | [4] 71.2% | [5] 118% | [6] 101% | [7] 89% | [8] 92.1% | [9] 99.2% | [10] 105%

Cn1ccc2c1CC1CN(Cc3ccco3)C(=O)C1C2C(=O)O (stereo unspecified)
inactive: [1] 99.2% | [2] 91.1% | [3] 97.2% | [4] 89.6% | [5] 102% | [6] 105% | [7] 94.1% | [8] 98.3% | [9] 105%

CN1CCN(CCNc2nccc(-c3c(-c4cccc(O)c4)nc4sccn34)n2)S1(=O)=O
active: [1] -24.9%
inactive: [2] 99.1% | [3] 70.3% | [4] 56.2% | [5] 94.1% | [6] 37.4% | [7] 61.8% | [8] 119% | [9] 76.7%

CC(=O)[C@@H]1CC[C@]2(CO)CC[C@]3(C)[C@H](CC[C@@H]4[C@@]5(C)CCCNC(C)(C)[C@@H]5CC[C@]43C)[C@@H]12
inactive: [1] 105% | [2] 95.4% | [3] 91.2% | [4] 84.4% | [5] 110% | [6] 107% | [7] 97.1% | [8] 95.3% | [9] 103%

c1ccc(Cn2cnc3ccc(-c4nc(-c5ccc6c(c5)ncn6C5CCCCC5)cn5ccnc45)cc32)cc1
active: [1] -36.7% | [2] -12.3% | [3] -35.4% | [4] -51.4% | [5] 5.2% | [8] -71.8% | [9] 5.6% | [10] 4.39%
inactive: [6] 19.9% | [7] 43.3%

COc1cc2c3c(c4c5ccccc5[nH]c4c2c(OC)c1OC)C(=O)N(CCN1CCOCC1)C3=O
inactive: [1] 73.9% | [2] 91.2% | [3] 47.8% | [4] 52.4% | [5] 76.2% | [6] 35.2% | [7] 40.9% | [8] 54.1% | [9] 23.1%
active: [10] 6.55%

COc1cc(C2=NN(C(C)=O)C(c3cc(OC)c(OC)c(OC)c3)C2)ccc1O (stereo unspecified)
inactive: [1] 37.9% | [2] 34.8% | [3] 34.2% | [4] 31.8% | [5] 47.5% | [6] 30.5% | [7] 46.4%
active: [8] -14.4% | [9] -16.5% | [10] 0.196%

Cc1nn(-c2ccccc2)c(Cl)c1/C=N\N=c1/sc2ccccc2n1C
inactive: [1] 114% | [2] 110% | [3] 86.8% | [4] 93% | [5] 99.1% | [6] 107% | [7] 101% | [8] 83.1% | [9] 92.7%

O=C(/C=C/c1c(-c2ccc(Cl)cc2)nn(-c2ccccc2)c1C(F)(F)F)c1ccc(Cl)cc1
inactive: [1] 89% | [2] 94.8% | [3] 88.1% | [4] 74.1% | [5] 118% | [6] 90.7% | [7] 90% | [8] 87.6% | [9] 85.6%
